The results in this text go back to PubChem BioAssay AID720706 (Broad Institute, 2013).

In all, about 350,000 compounds went through this assay and about 5,500 (1.6%) were called active. This is one part of a sample in which actives are shown more often than they occur.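 The calls were made as follows: active = significant combined selectivity score with lowered wild-type GFP, culture density cut under 30%, mutant RFP and density less affected; inactive = any of these conditions unmet.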

The experiment in a line: reduced GFP signal of wild-type E. coli, primary screen, bacterial rRNA inhibitor project, GFP/RFP fluorescence, OD600, single point (AID 720706). To be noted: E. coli WT GFP vs humanized-ribosome RFP mutants, 24 h; GFP signal change (wild-type ribosome): stronger effect = lower value, DMSO median 0, no signal -100; OD600 change: measured here: OD600 growth, DMSO median 0, no signal -100; RFP signal change: measured here: RFP humanized mutant strains, DMSO median 0, no signal -100, concentration not given here.
Regarding `O=C(N/N=C/c1cc(Br)c(O)c([N+](=O)[O-])c1)C(O)(c1ccccc1)c1ccccc1`, the GFP signal change (wild-type ribosome) was -13.8% (inactive), the OD600 change was -17.8% and the RFP signal change worked out at -3.16%.
The corresponding values for `C(=N\Nc1ccc2ccccc2n1)/c1ccc2c(c1)OCO2` are -21.9% (active), 16.6% and -0.634%.
With `CCCCN1CC(C)(C)[C@H](CC(=O)Nc2ccc(Br)cc2)C1=O`, the GFP signal change (wild-type ribosome) is -12.6% (inactive), the OD600 change was -27.4% and the RFP signal change is -4.18%.
The corresponding values for `FC(F)(F)Oc1ccc(NC(=S)NCc2ccccc2)cc1` are -56.8% (inactive), -77.1% and -19.9%.
`COc1ccc(OC)c(/C=C/C(=O)c2ccc3c(c2)OCO3)c1`: the GFP signal change (wild-type ribosome) is 0.015% (inactive), the OD600 change was found to be -9.29% and the RFP signal change was -8.02%.
As for `COc1ccc2c3c([nH]c2c1)[C@H](CO)N(Cc1cccc(F)c1)CC31CCN(CC2CC2)CC1`, the GFP signal change (wild-type ribosome) was 4.42% (inactive), the OD600 change was 4.76% and the RFP signal change was -1.35%.
The corresponding values for `CC(C)NC(=O)Nc1cccc2c1O[C@H](CN(C)Cc1ccccc1)[C@H](C)CN([C@H](C)CO)C2=O` are 3.96% (inactive), 10.7% and -0.787%.
The corresponding values for `C=CCC1(C#N)C(=S)NC(C)=C(C(=O)OCC)C1c1ccccc1` (stereo not given) are -26.3% (active), -19.2% and -3.7%.
The corresponding values for `O=S(=O)(c1ccccc1)N1CC[C@@H]2[C@H]1c1cc(C#Cc3cccc(F)c3)ccc1N[C@@H]2CO` are -1.75% (inactive), 20.2% and -0.35%.
`O=C(/C=C/c1ccc(Cl)cc1)N1CCN(c2ccccc2[N+](=O)[O-])CC1`: the GFP signal change (wild-type ribosome) was -31% (inactive), the OD600 change was -42.6% and the RFP signal change turned out to be -26.6%.
In the case of `C[C@H](CO)N1C[C@H](C)[C@@H](CN(C)C(=O)c2ccncc2)Oc2cc(/C=C/c3ccccc3)ccc2S1(=O)=O`, the GFP signal change (wild-type ribosome) is -0.655% (inactive), the OD600 change is -10% and the RFP signal change was 0.748%.
The corresponding values for `COc1cc(OC)c(OC)cc1CN1CCN(C(=O)c2cccc3ccccc23)CC1` are 9.36% (inactive), 7.23% and 0.512%.
Consider `O=C(COc1ccc(Cl)cc1Cl)N/N=C/c1ccccn1`, for which the GFP signal change (wild-type ribosome) was -7.74% (inactive), the OD600 change worked out at -28.8% and the RFP signal change was found to be 0.0022%.
`CCC(=O)N[C@H]1CC[C@@H](CC(=O)NCC2CC2)O[C@@H]1CO`: the GFP signal change (wild-type ribosome) is 3.28% (inactive), the OD600 change is 7.08% and the RFP signal change is 3.11%.
The corresponding values for `O=S(=O)(N[C@@H]1CC[C@H](CCn2cc(C3(O)CCCC3)nn2)O[C@@H]1CO)c1ccc(Cl)cc1` are 1% (inactive), -3.78% and -2.53%.
The corresponding values for `Cn1cc(C2OC(=O)c3ccccc32)c2ccccc21` (stereo not given) are -10.5% (active), -18.9% and -4.84%.
The corresponding values for `CSCC[C@H](NC(=O)N1CCn2c1nc1ccccc12)C(=O)NCc1ccc2c(c1)OCO2` are -1.83% (inactive), -3.03% and 3.82%.
Regarding `Cc1cc(-c2ccc(C)c(S(=O)(=O)NCCCN(Cc3ccccc3)C(C)C)c2)on1`, the GFP signal change (wild-type ribosome) is -6% (inactive), the OD600 change was -18.2% and the RFP signal change was 1.25%.
The corresponding values for `COc1cccc(N2C(=O)CN(Cc3ccccc3)C2=S)c1` are -8.56% (inactive), -0.07% and 3.96%.
The corresponding values for `COCCNc1nc(NCc2ccc(NC(C)=O)cc2)c2sccc2n1` are 31.4% (inactive), 15.7% and 6.28%.
The corresponding values for `Cc1nn(C)c(C)c1S(=O)(=O)N1CCC(CO)(Cc2ccc(Cl)cc2)CC1` are -22% (active), -16.9% and 0.06%.
With `COc1ccc2c3c([nH]c2c1)[C@H](CO)N(CC1CC1)CC31CN(C(=O)Nc2cccc(F)c2)C1`, the GFP signal change (wild-type ribosome) is -4% (inactive), the OD600 change was determined as -2.33% and the RFP signal change is 0.442%.
Take `Cc1ccc(S(=O)(=O)N(C)C[C@@H]2Oc3c(NS(=O)(=O)c4ccc(F)cc4)cccc3C(=O)N([C@@H](C)CO)C[C@H]2C)cc1`: the GFP signal change (wild-type ribosome) was -1.93% (inactive), the OD600 change came to 3.45% and the RFP signal change was 0.647%.
Regarding `Cc1ccccc1NC(=S)NC(=O)Cc1ccc(Cl)cc1`, the GFP signal change (wild-type ribosome) is -31.6% (active), the OD600 change is -2.94% and the RFP signal change is 1.01%.
The corresponding values for `COCC(=O)N1CCC2(CC1)CN(Cc1ccccc1Cl)[C@H](CO)c1c2c2ccc(OC)cc2n1C` are 5.11% (inactive), -2.87% and 0.0355%.
The corresponding values for `C[C@@H]1CN([C@H](C)CO)C(=O)Cc2cc(NS(=O)(=O)c3cn(C)cn3)ccc2O[C@@H]1CN(C)C(=O)Nc1ccccc1` are 6.08% (inactive), 7.32% and -1.29%.
The corresponding values for `C=CCNC(=O)c1ccccc1NC(=O)c1ccc(Cl)c(S(=O)(=O)Nc2cccc(C)c2C)c1` are -40% (active), -4.93% and 9.21%.
Regarding `O=C(Nc1ccc2c(c1)OCO2)C1CC1(Cl)Cl` (stereo not given), the GFP signal change (wild-type ribosome) is -1.64% (inactive), the OD600 change is 3.17% and the RFP signal change is -2.98%.
The corresponding values for `CC(=O)Nc1ccc(C=CC(=O)c2ccc([N+](=O)[O-])cc2)cc1` are 5.97% (inactive), 7.9% and -0.138%.
The corresponding values for `COc1ccc(S(=O)(=O)N[C@H]2CC[C@H](CCn3cc(C(C)C)nn3)O[C@@H]2CO)cc1` are 3.72% (inactive), 10.4% and 1.37%.
